Measurements reported in PubChem BioAssay AID504371 (National Center for Advancing Translational Sciences (NCATS), 2011).
Inconclusive results are not listed. The source made the active and inactive calls. Calls come from the whole dose curve; as a rule, active = well fitted curve in the direction sought with a large enough effect; inconclusive = small, poorly fitted or top-dose-only effect, or another doubt; inactive = no such curve, though single readings can be large or run the other way.

Test: qHTS Assay for Compounds Blocking the Interaction Between CBF-beta and RUNX1 for the Treatment of Acute Myeloid Leukemia: ME-1 cellular proliferation, SAR for Probe
Settings: ME-1 cell proliferation, ATP luminescence, 48 h
From the text: NIH Chemical Genomics Center [NCGC] NIH Molecular Libraries Probe Production centers Network [MLPCN] MLPCN Grant: X01MH083259-01 Assay Submitter (PI): Paul Liu NCGC Assay Overview: Core Binding Factor (CBF) abnormalities are associated with 20-25% of all acute myeloid leukemias (AML), of which 5-10% are further sub classified as acute myelomonocytic leukemia with eosinophilia, also known as M4Eo in the FAB classification scheme. This subtype of leukemia is usually associated with chromosome 16 inversion (p13:q22). Chromosome 16 inversion results in formation of the fusion oncogene CBFB-MYH11, which encodes the fusion protein CBF-beta-SMMHC. […] It has been hypothesized that the interference of CBF-beta and RUNX1 binding could have therapeutic implications for patients with CBF mediated leukemias. We developed a CBF-beta and RUNX1 binding assay in AlphaScreenTM format and optimized it for high throughput screening to search for inhibitors. The goal of this project is to screen MLPCN's compound collection (MLSMR) for identifying the inhibitors of the interaction between CBF-beta and RUNX1 proteins as research probes. If these probes work well in the animal models, the ultimate goal of this project is to development a new drug treatment for this disease. The present assay assesses compounds ability to slow cellular proliferation in a CBFb dependent cell line, ME-1.
NCGC Assay protocol: 2uL/well media was dispensed per well into 1536-well white solid-bottom plates using Multidrop Combi dispenser. Subsequently, 23 nL/well compound solutions or DMSO controls were dispensed to the assay plates via a pintool workstation. […] The plates were incubated at 37 °C with 5% CO2 and 95% humidity for 48 hours, and then ATP content was measured following the addition of 4uL/well of ATPlite reagent and a 20 min incubation on a ViewLux plate reader.
In the case of `CN1C(=O)CN=C(c2ccc[nH]2)c2cc(Cl)ccc21` (tested in a mixture with another compound), the Potency is reported as 27.4 µM (active).
With `CCN(CC)CCN1C(=O)CN=C(c2ccc[nH]2)c2cc(Cl)ccc21` the Potency was 137 µM (active).
With `CCN(CC)CCN1C(=O)CN=C(c2ccccn2)c2cc(Cl)ccc21` the Potency was 109 µM (active).
